This passage reports growth results from PubChem BioAssay (NCI).

The panel holds about 83,000 compounds, 20% with a hit somewhere; the sample as a whole holds those more often.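 Activity criterion: percent growth below 10, measured after cells in 96-well plates were exposed to a single compound concentration for 48 hours.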 A number with no mark means an inactive call. Active and inactive are the calls of the source.

This test concerns A498 renal. As to the kind of experiment: NCI-60 one-dose screen, 48 h (100 = growth as untreated, 0 = no growth, -100 = all killed). Conditions: 10 µM unless noted.
Take `Clc1ccc([I+]c2ccc(Cl)cc2Cl)c(Cl)c1`: the growth is 69.9%. Regarding `Cc1ccc(C2=NN(c3ccc(S(N)(=O)=O)cc3)C(c3cn(-c4ccccc4)nc3-c3ccccc3)C2)cc1` (stereo not drawn), the growth was -5.87% (active). Regarding `N#CC1=C(N)OC2=C(C(=O)CCC2)C1c1ccco1` (stereo not drawn), the growth was 112%. Consider `COC1=CC(c2ccc[nH]2)=N/C1=C\c1[nH]c(C)c(C(=O)CCCCC(=O)Oc2ccc3c(c2)CCC2C3CC[C@]3(C)[C@@H](O)CC[C@@H]23)c1C` (stereo partly drawn), for which the growth was 38.5%.

With `COc1ccc(NC(=O)CSc2nc3ccccc3c(=O)n2Cc2cc(OC)c(OC)c(OC)c2)cc1`, the growth was 87.1%. With `Nc1c(C(=O)Nc2c(Cl)cccc2Cl)sc2nc3c(cc12)CCCCC3` the figure was 30%; with `O=C(CN1CCN(c2cc3c(cc2F)c(=O)c(C(=O)O)cn3C2CC2)CC1)Nc1ccc(C(=O)/C=C/c2ccccc2)cc1`, 57.7%; with `COc1cc(/C=C/C(=O)c2ccc(NC(=O)CN3CCN(c4cc5c(cc4F)c(=O)c(C(=O)O)cn5C4CC4)CC3)cc2)cc(OC)c1OC`, -43.8% (active). Turning to `NC(=O)c1c(NC(=O)c2ccc(OCC3CCCO3)cc2)sc2c1CCCC2` (stereo not drawn), the growth is 86.5%. For `COc1ccc(/C=C/C(=O)OCC(=O)NNC(=O)c2ccccc2)cc1OC`, the growth is 93%. With `Cc1sc(N=Nc2ccc(N(C)C)cc2)[n+]([O-])c1C` the figure was 88.1%. For `O=C(/C=C/c1ccccc1)n1c(-c2ccc(Cl)cc2)nc2ccccc21`, the growth is -14.6% (active). In the case of `COC(=O)[C@H]1[C@H](OC)[C@@H](OC(=O)/C=C/c2ccncc2)CC2CN3CCc4c([nH]c5cc(OC)ccc45)[C@@H]3C[C@@H]21` (stereo partly drawn), the growth was 31.5%.
